Assay results as given in the supplement of paper PMC6555819.

Legend:
Experiment in all cases: PBM binding z-score (relative to random genomic background probes); higher = stronger binding; sequences stand for … in GC…GCGATTGACAGCGTAGAATGAAGG
[1] = tested on: PPARg:RXRa DBDmut IVT, anti-RXR (DBD mutation: RXRa K156A/R161A, NR concentration 270 nM, RXRa partner concentration 90 nM)
Method in brief: (§1)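 Regression normalization was applied to scanned fluorescence from custom Agilent 4×180K protein-binding microarrays. Before scanning, arrays were incubated 1 h with ligand-free nuclear receptor dimers, and binding was detected with antibodies against each partner (one per run). Binding z-scores use the random background probes as reference.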

[2] = tested on: PPARg:RXRa IVT, anti-PPARg (NR concentration 270 nM, RXRa partner concentration 90 nM)
Method in brief: as §1

[3] = tested on: PPARg DBDmut:RXRa IVT, anti-PPARg (DBD mutation: PPARg1 K132A/R137A, NR concentration 270 nM, RXRa partner concentration 90 nM)
Method in brief: as §1

[4] = tested on: PPARg DBDmut IVT, anti-PPARg (DBD mutation: PPARg1 K132A/R137A, NR concentration 270 nM)
Method in brief: as §1

[5] = tested on: PPARg homodimer (NR concentration 180 nM)
Method in brief: as §1

[6] = tested on: PXR:RXRa (NR concentration 270 nM, RXRa partner concentration 90 nM)
Method in brief: as §1

[7] = tested on: PXR homodimer (NR concentration 270 nM)
Method in brief: as §1

[8] = tested on: RARa:RXR (NR concentration 270 nM, RXRa partner concentration 90 nM)
Method in brief: as §1

[9] = tested on: RARa homodimer (NR concentration 270 nM)
Method in brief: as §1

[10] = tested on: RARb:RXRa (NR concentration 270 nM, RXRa partner concentration 90 nM)
Method in brief: as §1

Sequence	PBM binding z-score [1]	PBM binding z-score [2]	PBM binding z-score [3]	PBM binding z-score [4]	PBM binding z-score [5]	PBM binding z-score [6]	PBM binding z-score [7]	PBM binding z-score [8]	PBM binding z-score [9]	PBM binding z-score [10]
CAGCCTAGGTCAGGACCAGTATAGGAGGAACGTT	1.07	1.37	-0.507	-1.17	0.861	0.277	-0.104	0.885	0.139	3.26
TGTCAAAGTTCAAACGTAACGTAAGTATCCACAC	0.502	4.09	1.75	1.83	2.5	5.07	4.65	3.8	1.09	4.99
AGAATGAGGTTACCAAAGATCCGGGAAACGCTTG	3.81	3.61	0.821	0.35	0.752	0.78	-0.0527	1.76	0.0139	2.05
CGAACGAGGGCATGAGTTCATAGCAAATGCCGAT	3.09	2.4	-0.0442	-0.857	0.292	4.74	7.66	2.71	-0.81	3.01
CGTCCAAGTTCAAAGGTCAGTGAAGAGATGACGG	0.396	2.79	0.887	0.712	4.76	6.79	4.04	7.83	2.04	5.11
TTACCAAGGTGAGCTGAGGTCGTTGTTCCAACTC	1.27	2.01	-0.911	-0.688	-0.161	5	0.345	2.16	-0.978	1.79
ACAGACACGTGATGAAGGTAACTCAGGCTATCAT	-0.318	-0.0146	0.501	0.226	0.142	-0.0986	0.0203	0.352	0.63	-0.138
CAAACTGGGTCAAGGTCAAAGTCGGTTTGTGCCA	8.04	8.43	4.25	1.48	4.04	5.26	2.48	5.2	1.14	4.95
TCTGCTAAGTCAACGATGGTCAGCTAATCTGCTA	0.507	-0.186	-0.69	-0.943	-1.18	-0.538	-1.18	-0.422	-1.62	0.171
CATACAGGGTCAGCTCGGCCAGAGTAGGGACGGC	0.771	2.11	1.08	0.134	0.989	2.02	0.0599	2.97	0.394	4
AGAATGAGGTTATACGTAGATCCGGGAAGAAAGT	3.81	2.11	0.942	0.253	0.53	0.73	0.508	1.02	0.0175	1.27
TCATATAGGTAATACAGGTGAATGTCGGCATCTA	4.3	3.5	1.54	1.28	1.27	0.727	0.579	1.2	1.94	0.634
ACTATTAGTTGATTTAGGGCAACCGATACGACGC	1.57	2.39	2.12	1.32	1.41	0.00966	0.993	0.345	1.47	0.582
TCATATAGGTAAATGCTAGGGGAAAGTCCGATCT	4.25	2.11	1.09	1.29	0.609	0.434	0.33	0.628	1.4	0.327
TCTTGTAGATCAACCAGGTTAAGAAAGCCTGAGT	2.07	0.996	-0.047	0.818	-0.217	0.658	0.148	0.664	0.037	0.316
CCTCTTAGTTGACCATAAGGGCAACCGAAGCTCG	0.417	0.373	0.452	-0.136	1.43	0.861	0.453	1.04	0.928	1.7
AGCATGAGGTTATTAAGATCAGGGAATTGCGGTC	0.439	0.818	0.518	-0.586	0.577	1.29	0.786	1.44	0.368	1.45
CCGAGTACGTTATGGGGCATTCAGGCAACGGTGA	0.389	0.0516	-0.885	-0.78	-0.751	-0.602	-0.398	-0.541	-0.162	0.16
TGAATGTGGTTAAAGATCAGGGAACGTGGCGTCG	-0.308	0.475	0.142	1.06	0.818	-0.282	-0.00828	-0.185	0.484	-0.112
ATACCAAGGTGATCGGGAGGTCGTTGATACTAAC	0.345	1.15	0.229	0.179	1.3	2.92	1.26	2.08	0.622	1.31
CCTAGTTGATCAGGAGGTCACACACCGGATATGA	0.771	2.22	0.83	0.641	4.38	4.62	1.79	5.02	2.57	3.46
CCTACTGGGCCAGTCAGAGGTCATTGATCATATG	3.73	3.52	-0.533	-0.399	2.3	4.85	1.42	4.37	0.375	2.92
AGTCAAAGTTTACTAGGTAACGTAAGATTCAGCT	3.45	4.76	0.895	0.737	0.729	0.455	0.255	0.426	0.29	1.81
TCTTGCAGATCAACAGGAGGTTAAGAAAGATCGA	0.996	0.188	0.472	0.407	-0.378	0.713	-0.172	0.812	-0.193	0.489
